In PubChem BioAssay (Tox21):
Inconclusive results are not listed. Where a call stands in place of a potency, no number is given. The source made the active and inactive calls. Calls come from the whole dose curve; as a rule, active = well fitted inhibition curve with a large enough effect in the signal ratio in the repeat runs, with a control signal flat; inconclusive = weak or mixed curves, or effect the other way; inactive = flat fitted curve, though single readings scatter; the % refers to the signal ratio.

target: D(2) dopamine receptor (Homo sapiens) (UniProt P14416); assay: Dopamine D2 receptor (DRD2) small molecule antagonists, cell-based qHTS assay (AID 1963595); settings: HEK293-DRD2 cAMP HTRF antagonist mode; series mostly up to 92.4 µM
Sequence (P14416 whole entry, looked up): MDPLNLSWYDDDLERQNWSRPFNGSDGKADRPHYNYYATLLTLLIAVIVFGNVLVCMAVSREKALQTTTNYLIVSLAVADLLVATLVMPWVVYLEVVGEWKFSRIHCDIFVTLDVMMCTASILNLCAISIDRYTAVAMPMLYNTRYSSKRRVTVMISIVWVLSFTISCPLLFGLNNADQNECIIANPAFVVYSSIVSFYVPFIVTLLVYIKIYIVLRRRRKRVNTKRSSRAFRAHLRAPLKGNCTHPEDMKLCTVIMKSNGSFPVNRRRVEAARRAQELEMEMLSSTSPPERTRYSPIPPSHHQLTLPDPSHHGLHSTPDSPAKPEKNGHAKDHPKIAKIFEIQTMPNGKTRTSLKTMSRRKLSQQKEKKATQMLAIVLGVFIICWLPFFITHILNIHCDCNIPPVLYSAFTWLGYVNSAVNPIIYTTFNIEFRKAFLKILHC
Description: National Center for Advancing Translational Sciences [NCATS]
Division of Preclinical Innovation [DPI]
U.S. Environmental Protection Agency [EPA]
National Institutes of Environmental Health Sciences [NIEHS]
National Toxicology Program [NTP]
U.S. Food and Drug Administration [FDA]
DRD2 is the D2 subtype of the dopamine receptor, which is coupled to Gi subtype of G protein-coupled receptor. This G protein-coupled receptor inhibits adenylyl cyclase activity. The DRD2-HEK293 cell line stably expressing D2 dopamine receptor can be used for screening agonists and antagonists of interactions between D2 and its ligands. The Hek293-DRD2 cAMP assay is based on HTRF technology. It measures changes of cAMP accumulation in response to Gi coupled GPCR activation or inhibition.
Tox21 Assay Protocol Summary:
DRD2-Hek293 cells were dispensed at 600 cells/3uL/well in 1536-well white plates using a Multidrop Dispenser. After the assay plates were incubated at a 37 C/5% CO2 incubator for 24 h, 1 uL of Ro20-1724 at final concentration of 0.1 mM was transferred to the assay plate by a Flying Reagent Dispenser. Following Ro20-1724 addition, 23 nL of compound dissolved in DMSO, positive controls or DMSO only was added to the assay plates via Wako pintool station. The assay plates were incubated at room temperature for 10 min. Next, 1 uL of mixture of NKH477 (final concentration at 200 nM) and quinpirole (final concentration at 12 nM) was added into the plates. After the assay plates were incubated at room temperature for an additional 30 min, 2.5 ul/well of cAMP-d2 and 2.5 ul/well of anti-cAMP-cryptate were added respectively into the assay plates using a Flying Reagent Dispenser. The plates were incubated at room temperature for 1 h. The fluorescence intensity in the plates was measured at 340 nm excitation and 665 & 620 nm emission by an Envision plate reader.

Structure (SMILES)	Potency	activity change, negative = inhibition
CC(C)(C)CC(=O)OCC(=O)[C@@]1(O)CC[C@H]2[C@@H]3CCC4=CC(=O)C=C[C@]4(C)[C@H]3[C@@H](O)C[C@@]21C	inactive	–
CC(C)OCC1CO1 (stereo not given)	inactive	–
C=C(C)c1ccccc1	inactive	–
CCN(CC)CCOC(=O)C1(c2ccccc2)CCCC1	inactive	–
O=C(O)CCNC(=O)c1ccccc1	inactive	–
CC(C)C[C@@H](N)C(=O)O	–	4.57% [at 18.9 µM] (inactive)
O=C(Oc1ccccc1)c1ccccc1C(=O)Oc1ccccc1	inactive	–
CC(C)OC(=O)C(C)N(C(=O)c1ccccc1)c1ccc(F)c(Cl)c1 (stereo not given)	inactive	–
N#Cc1cc2ccccc2c2ccccc12	inactive	–
OC(CCN1CCCC1)(c1ccccc1)C1CCCCC1 (stereo not given)	inactive	–
OCCCc1cccnc1	inactive	–
CCn1c2ccccc2c2cc([N+](=O)[O-])ccc21	inactive	–
CC(=O)C(C)=O	inactive	–
CN1CCN(c2c(F)cc3c(=O)c(C(=O)O)cn4c3c2OCN4C)CC1	–	2.83% [at 18.9 µM] (inactive)
CCN(CC)C(=O)/C(C#N)=C/c1cc(O)c(O)c([N+](=O)[O-])c1	inactive	–
COc1ccc2sc(C(=O)Nc3nnn[nH]3)c(OC(C)C)c2c1	inactive	–
CC(C)(C)C(=O)CC(=O)C(C)(C)C	inactive	–
O=CNNC=O	inactive	–
CCCCCCC(O)CO (stereo not given)	inactive	–
C=CN1CCCCCC1=O	inactive	–

Structure (SMILES)	Potency	activity change, negative = inhibition
Cc1occc1C(=O)Nc1ccc(C(=O)N2CCC(F)(F)/C(=C\C(=O)N3CCC(N4CCCCC4)CC3)c3ccccc32)cc1	inactive	–
CC(C)CCCCCCc1ccc(OCCOCCO)cc1	inactive	–
COc1cc2nc(N3CCN(C(=O)c4ccco4)CC3)nc(N)c2cc1OC	–	1.94% [at 18.9 µM] (inactive)
O=C1c2ccccc2C(=O)C1c1ccc(Br)cc1	inactive	–
C=C(C)C(=O)OCC(C)(C)COC(=O)C(=C)C	inactive	–
CC(=O)Oc1cc(C(C)C)c(OCCN(C)C)cc1C	inactive	–
CCCCCCCCCCCC	inactive	–
C=COCCCCO	inactive	–
CO[Si](C)(OC)c1ccccc1	inactive	–
COc1cc(NS(=O)(=O)c2ccc(N)cc2)ncn1	inactive	–
C=C[Si](C)(C)O[Si](C)(C)C=C	inactive	–
Cc1cccc([N+](=O)[O-])c1C(=O)O	inactive	–
CC(CCc1ccccc1)NCC(O)c1ccc(O)c(C(N)=O)c1 (stereo not given)	inactive	–
Nc1ccc(C(=O)NCC(=O)O)cc1	inactive	–
CS(=O)(=O)c1ccc(-c2cn3ccccc3n2)cc1	inactive	–
CCCCCCCCCCCCCC=O	–	7.61% [at 8.38 µM] (inactive)
O=[N+]([O-])c1ccc(F)c(Cl)c1	inactive	–
O=C(CCCCCCCCC#CI)Oc1ccccc1	inactive	–
O=C1C(=O)c2ccccc2C(O)=C1C1CCC(c2ccc(Cl)cc2)CC1 (stereo not given)	inactive	–
CCNS(=O)(=O)c1ccc(C)cc1	inactive	–
